From PubChem BioAssay
ELG1 DNA repair = qHTS screen for small molecules that inhibit ELG1-dependent DNA repair in human embryonic kidney (HEK293T) cells expressing luciferase-tagged ELG1. HEK293T ELG1-luciferase reporter, luminescence, 16 h; DNA damage induced by 5-fluorouridine. Potency, µM (titrated, usually from 46.1 µM), most hits filed as inhibitors. 330,000 tested, 2.3% active; also: nearly all actives have a fitted effect of over 55% in size
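Reporter activity after DNA damage by 5-fluorouridine is monitored. Compound-treated cells incubate 16 hr at 37 °C, then ONE-Glo is added for 30 min before luminescence reading.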
IL1B secr inh = qHTS for Inhibitors of Inflammasome Signaling: IL-1-beta AlphaLISA Primary Screen | THP-1 LPS/ATP IL-1B secretion, AlphaLISA, 16 h; hits give low values | activity change, % at 57.5 µM | 360,000 tested, 4.7% active | AID 743279, 2014; in the data active = activity change below about -50%; inconclusive = mostly about -30% to -49%
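THP-1 cells pretreated 1 hr with compounds (up to 57.5 uM final), then stimulated with LPS (250 ng/mL final) plus ATP (1.25 mM final); secreted IL-1B measured by AlphaLISA after 16 hr, decreased signal indicating inhibition.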
Giardia killer = Small Molecules that selectively kill Giardia lamblia: qHTS | Giardia lamblia trophozoite viability | activity change, % at 7.66 µM, hits read low | 340,000 tested, 0.15% active; in the data active = activity change below about -80%; inconclusive = between about -30% and that limit;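 also: parasites exposed to compound for two days anaerobically before the ATP read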
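Compounds were tested on trophozoites seeded at 100 cells/well and held 48 hrs at 37 deg C anaerobically. An ATP-based luminescent kit measured the remaining live cells.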
TDP1 inh = qHTS Assay for Inhibitors of Tyrosyl-DNA Phosphodiesterase (TDP1). 350,000 tested, 0.28% active. Potency, µM (top dose mostly 130 µM), most hits filed as inhibitors. recombinant TDP1, AlphaScreen DNA substrate cleavage; also: nearly all actives have a fitted effect of over 40% in size
Target sequence (Q9NUW8 whole entry, looked up): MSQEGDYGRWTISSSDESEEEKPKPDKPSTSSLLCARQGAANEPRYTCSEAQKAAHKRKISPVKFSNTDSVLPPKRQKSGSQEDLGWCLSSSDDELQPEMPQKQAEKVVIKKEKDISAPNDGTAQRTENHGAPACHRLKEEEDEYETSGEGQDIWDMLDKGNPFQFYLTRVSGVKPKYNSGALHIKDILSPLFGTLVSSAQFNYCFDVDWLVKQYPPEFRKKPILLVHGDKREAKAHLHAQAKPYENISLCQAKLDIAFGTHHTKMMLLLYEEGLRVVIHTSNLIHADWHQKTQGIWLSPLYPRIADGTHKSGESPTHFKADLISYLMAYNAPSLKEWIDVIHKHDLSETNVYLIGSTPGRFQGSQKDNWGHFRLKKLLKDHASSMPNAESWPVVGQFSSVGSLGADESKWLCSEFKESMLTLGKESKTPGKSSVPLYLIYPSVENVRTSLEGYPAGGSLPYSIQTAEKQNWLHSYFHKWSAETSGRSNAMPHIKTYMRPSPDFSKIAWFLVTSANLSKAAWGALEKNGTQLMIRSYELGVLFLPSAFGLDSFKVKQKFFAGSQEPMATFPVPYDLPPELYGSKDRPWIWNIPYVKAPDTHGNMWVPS
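Recombinant human Tdp1 (E. coli-expressed, 1 nM final) preincubated with compounds 15 min at room temperature, then 5'-biotin/3'-phosphotyrosine-FITC DNA substrate (15 nM final) added for 5 min. AlphaScreen beads (10 ug/ml final) added 10 min; cleavage lowers signal.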
DT40 TDP1 CPT = qHTS for Inhibitors of human tyrosyl-DNA phosphodiesterase 1 (TDP1): qHTS in cells in presence of CPT | AID 686979, 2013 | 420,000 tested, 12% active | Potency, µM (highest dose often 46.2 µM), most hits filed as inhibitors | chicken DT40 Tdp1-/-;hTDP1 cells + 20 nM CPT, ATP luminescence, 48 h; also: nearly all actives have a fitted effect of over 55% in size
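Chicken DT40 Tdp1-/- cells stably complemented with human TDP1 were seeded at 400 cells/well in medium containing 20 nM camptothecin, exposed to pin-transferred compounds, and grown at 37 °C for at least 48 hr. Viability was read as ATP luminescence.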
DT40 TDP1 no CPT = qHTS for Inhibitors of human tyrosyl-DNA phosphodiesterase 1 (TDP1): qHTS in cells in absence of CPT. AID 686978, 2013. 420,000 tested, 15% active. Potency, µM (top dose mostly 46.2 µM), hits mostly inhibitors. DT40 Tdp1-/- hTDP1 cells, no CPT, ATP luminescence, 48 h; also: nearly all actives have a fitted effect of over 55% in size
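DT40 Tdp1-/-;hTDP1 cells, no CPT (DMSO vehicle only), 400 cells/well; compounds pin-transferred; ≥48 hr, 37 °C; CellTiter-Glo 30 min RT dark, luminescence read.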
Hits are given with their value; . = inactive; ? = inconclusive; / = no result given; ! = a repeat was not active; [ ] = another dose, or the depositor's remark. The list is not random: actives were taken first. Their share in the collection is about 19%. Unless noted, calls follow the shape of the dose curve; as a rule, active = well fitted curve in the direction sought with a large enough effect; inconclusive = small, poorly fitted or top-dose-only effect, or another doubt; inactive = no such curve, though single readings can be large; an effect the other way counts as inactive or inconclusive.

SMILES	ELG1 DNA repair	IL1B secr inh	Giardia killer	TDP1 inh	DT40 TDP1 CPT	DT40 TDP1 no CPT
CCOC(=O)C1=CC[C@@H](c2ccccc2Cl)N(S(=O)(=O)c2ccc(C)cc2)[C@H]1C(=O)OCC	.	.	.	.	?	21µM
O=C(Nc1ccc(C(O)c2ccccc2)cc1)[C@@H]1O[C@H](CO)[C@@H](O)[C@H]1O (stereo partly specified)	/	.	/	/	.	.
CCC(=O)N1c2ccc(S(=O)(=O)CCC(=O)N3CCN(c4ccc(F)cc4)CC3)cc2CC1C (stereo unspecified)	/	/	/	.	15µM	13µM
Cc1cccc(N2CCN(C(=O)CCc3nnc4n(CC(C)C)c(=O)c5ccccc5n34)CC2)c1C	/	/	/	.	.	?
O=C(O)c1ccc(COc2ccccc2Cl)cc1	?	.	.	.	.	.
CCn1c(C)c(C)c2cc(C(=O)NCc3ccc(F)cc3)ccc21	/	/	/	.	?	?
CCOC(=O)C1CCCN(c2nc(C)nc3c2oc2ccccc23)C1 (stereo unspecified)	?	.	.	.	14.6µM	20.6µM
Cc1cc(C(=O)NP(=O)(N2CCOCC2)N2CCOCC2)c(C)n1-c1ccc(Br)cc1	.	.	.	.	.	.
CC(C)(C)c1ccc(C(=O)Nc2ccc(Cl)cc2)cc1	?	.	.	.	.	.
O=C(NCC(c1ccco1)N1CCN(c2ccccc2)CC1)c1ccc2c(c1)OCO2 (stereo unspecified)	?	.	.	.	?	?
CCCCOc1ccc(NC(=O)C(=O)NCCCn2ccnc2)cc1	.	.	.	.	?	18µM
O=C(Cn1cccc1C(=O)c1ccccc1)NCc1ccc(F)cc1	.	.	.	.	.	.
COc1cccc(C(=O)Nc2ccccc2N2CCCC2)c1	.	.	.	.	18µM	?
O=C(Nc1ccc(Cl)c(Cl)c1)N1CCC(c2ccccc2)C1 (stereo unspecified)	/	/	/	.	?	21µM
O=C(Nc1ccc(O)cc1)c1cc2n(n1)C(C(F)(F)F)CC(c1ccco1)N2 (stereo unspecified)	.	.	.	.	9.2µM	7.31µM
Cc1ccc(C)c(OCCCNCc2ccccc2)c1	.	.	.	/	?	?
Cc1nc(-c2cnn(-c3ccccc3)c2)c2cc(C)oc2n1	?	.	.	.	?	18µM
CSc1ccc(/C=C/C(=O)OCC(=O)NC2CC2)cc1	?	.	.	.	?	.
COc1ccc2c(Sc3ccccc3)c(C(=O)NCc3cccc(OC)c3OC)[nH]c2c1	/	/	/	.	?	?
CCN(CCCCN1C(=O)c2ccccc2C1=O)c1ccc2c(c1)C(=O)N(C)C2=O	16µM	.	.	/	?	18µM
Cc1ccc(N2C(=O)c3ccccc3NC2(C(=O)O)c2ccccc2)cc1Cl (stereo unspecified)	?	.	.	/	.	.
CN(CC(=O)Nc1ccc(Cl)cc1)CC(=O)N1CCc2ccccc21	/	.	/	/	?	.
CN(Cc1ccc(Cl)s1)C(=O)CN1C(=O)N(C)C2(CCCCC2)C1=O	?	.	.	.	?	.
O=C(Nc1ccc2nc(C(F)(F)F)[nH]c2c1)[C@@H]1O[C@H](CO)[C@@H](O)[C@H]1O	/	.	/	/	.	.
